From PubChem BioAssay
This is a sample that favours compounds with a hit; in the whole collection about 7.2% have one here.
Luciferase inh: Photinus pyralis luciferase inhibition. purified P. pyralis luciferase, luminescence, biochemical. hit rate 2.5% among 76,000. AID 1347043. Potency, µM (doses to about 115 µM), actives largely listed as inhibitors; note: nearly all actives have a fitted effect of over 65% in size
Target sequence (P08659 whole entry, looked up): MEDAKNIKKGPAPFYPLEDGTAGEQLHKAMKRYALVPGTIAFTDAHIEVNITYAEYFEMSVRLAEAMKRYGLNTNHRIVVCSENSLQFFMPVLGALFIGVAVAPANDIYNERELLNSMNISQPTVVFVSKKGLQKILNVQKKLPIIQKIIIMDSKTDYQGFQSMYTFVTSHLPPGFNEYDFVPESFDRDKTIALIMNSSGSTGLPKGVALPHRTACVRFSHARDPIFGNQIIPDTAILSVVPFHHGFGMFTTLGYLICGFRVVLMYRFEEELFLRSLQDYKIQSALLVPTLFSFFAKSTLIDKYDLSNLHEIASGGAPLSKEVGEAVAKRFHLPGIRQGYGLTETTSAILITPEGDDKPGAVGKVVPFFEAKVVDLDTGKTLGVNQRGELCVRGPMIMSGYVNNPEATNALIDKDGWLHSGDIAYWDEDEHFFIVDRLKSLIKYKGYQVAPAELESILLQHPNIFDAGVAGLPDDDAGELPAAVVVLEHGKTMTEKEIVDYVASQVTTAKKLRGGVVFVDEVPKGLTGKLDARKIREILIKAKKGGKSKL
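Biochemical qHTS: compound (6-point titration) added to 10uM D-luciferin plus 10uM ATP in Tris acetate pH 7.5 buffer with Mg, Tween-20 and BSA, then purified enzyme at 10nM; light output imaged.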
hNpr1 antagonist: antagonists of human natriuretic peptide receptor Npr1. hit rate 1.6% among 76,000. HEK293 hNpr1 GloSensor cGMP, ANP-stimulated luminescence. P16066. Potency, µM (highest dose often 46.3 µM), without a hit: at the highest dose activity change, negative = inhibition, most hits filed as inhibitors; calls by dose curve; note: nearly all actives have a fitted effect of over 60% in size
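Compound pre-incubated 30 min at room temperature on GloSensor-loaded HEK293 cells stably carrying hNpr1 and the pGS-40F cGMP biosensor. Stimulation uses hNppA at 0.1 nM final; luminescence is taken at baseline and 20 min post-agonist.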
HEK293 tox: kills HEK 293 cells; HEK 293 viability, ATP luminescence (CellTiter-Glo), 48-72 h; Potency, µM (titrated, usually from 115 µM), for inactives: at the top dose activity change, negative = cytotoxicity, hits mostly inhibitors; hit rate 6.6% among 94,000; note: nearly all actives have a fitted effect of over 60% in size
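Cytotoxicity was scored by loss of ATP-coupled luminescence (CellTiter-Glo) in HEK 293 cells. Compound treatment ran 48 or 72 hr at 37 degree Celsius, 5% CO2, 95% humidity.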
SNCA expr inh: inhibitors of alpha-synuclein (SNCA) gene expression | HEK-293 SNCA-luciferase knock-in, luminescence, 24 h | Potency, µM (top dose mostly 57.2 µM), for the others: top-dose activity change, negative = inhibition, actives largely listed as inhibitors | hit rate 0.17% among 140,000 | AID 1671194;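 note: plate controls were DMSO cells for no effect and cell-free wells for full effect; nearly all actives have a fitted effect of over 45% in size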
NIH3T3 tox: NIH 3T3 cell cytotoxicity | NIH 3T3 viability, CellTiter-Glo ATP luminescence, 48-72 h | Potency, µM (doses to about 96.7 µM), for the others: at the top dose activity change, negative = cytotoxicity, usual class: inhibitors | hit rate 4.3% among 94,000 | AID 1345082; note: nearly all actives have a fitted effect of over 55% in size
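Mouse fibroblast NIH 3T3 cells, 400 per well, received compound via pintool and were incubated for 48 or 72 hr prior to CellTiter-Glo ATP luminescence measurement.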
HEK293 viab: cell viability loss counter-screen | hit rate 0.12% among 150,000 | HEK-293-SNCA-luc viability, GF-AFC fluorescence, 24 h | Potency, µM (highest dose often 57.1 µM), without a hit: top-dose activity change, negative = cytotoxicity, most hits filed as cytotoxic;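 note: 0% = DMSO-treated cells and -100% = medium-only wells without cells; nearly all actives have a fitted effect of over 30% in size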
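Cytotoxicity counterscreen: after 24 h compound treatment of genome-edited SNCA-luciferase HEK-293 cells, live-cell protease substrate GF-AFC read by fluorescence after 30 min; activity scaled between DMSO (0%) and medium-only (-100%), curves Hill-fitted.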
* marks the source's active call; other numbers are inactive results; [ ] = remark or other dose. Unless noted, calls come from the whole dose curve; as a rule, active = well fitted curve in the direction sought with a large enough effect; inconclusive = small, poorly fitted or top-dose-only effect, or another doubt; inactive = no such curve, though single readings can be large; an effect the other way counts as inactive or inconclusive. Unless noted, % is set by controls: 0 for no effect and ±100 for the full control effect; potency is the fitted concentration of half-maximal effect.

Results for COC1CC(=O)C23C(=O)NC(CC(C)C)C2C(C)=C(C)C(OO)C3/C=C(\C)CCC(O)C1O (centres undefined) ?
HEK293 viab: -5.6%[23.9 µM]

How did CCOC(=O)[C@H]1CN(C(=O)OCC)[C@]2(C)C(=O)N(C)c3ccccc3[C@H]12 do in these assays?
HEK293 tox: inconclusive; NIH3T3 tox: -15.8%

Results for COc1cc2c(cc1OCc1ccccc1)N(C(=O)c1ccc3[nH]ccc3c1)CC21CCN(C)CC1 ?
Luciferase inh: inactive; hNpr1 antagonist: -2.2%; HEK293 tox: 35.5µM*; SNCA expr inh: inconclusive; NIH3T3 tox: 22.4µM*; HEK293 viab: inconclusive

Results for COc1cc2c(cc1OCc1ccccc1)N(C(=O)c1ccnn1C)CC21CCN(C)CC1 ?
Luciferase inh: inactive; hNpr1 antagonist: 0.4%; HEK293 tox: inconclusive; SNCA expr inh: -6.6%; NIH3T3 tox: inconclusive; HEK293 viab: 2.2%

What do the screens show for `COc1cc2c(cc1OCc1ccccc1)N(C(=O)C(C)C)CC21CCN(C)CC1`?
Luciferase inh: inactive; hNpr1 antagonist: 7.0%[70.6 µM]; HEK293 tox: inconclusive; SNCA expr inh: 4.9%[87.6 µM]; NIH3T3 tox: 89.1µM*; HEK293 viab: -23.6%[87.6 µM]

What do the screens show for `C#CCN1C(=O)[C@@H]2[C@H](c3ccccc31)[C@@H](C(=O)OCC)[C@@H](c1ccccc1)N2C(=O)c1ccco1`?
HEK293 tox: 31.6µM*; NIH3T3 tox: inconclusive

How did COc1cc2c(cc1OCc1ccccc1)N(C(=O)c1cccc(N(C)C)c1)CC21CCN(C)CC1 do in these assays?
Luciferase inh: inactive; hNpr1 antagonist: 2.8%; HEK293 tox: inconclusive; SNCA expr inh: -0.4%; NIH3T3 tox: 11.2µM*; HEK293 viab: -16.7%

What do the screens show for `COc1cc2c(cc1OCc1ccccc1)N(C(=O)c1ccccc1OC)CC21CCN(C)CC1`?
Luciferase inh: inactive; hNpr1 antagonist: -1.6%; HEK293 tox: 79.4µM*; SNCA expr inh: -16.0%; NIH3T3 tox: 28.2µM*; HEK293 viab: -8.4%

How did CC(C)CN1Cc2ccccc2-n2ccnc2C12CCN(C(=O)c1ccco1)CC2 do in these assays?
Luciferase inh: inactive; hNpr1 antagonist: -15.3%; HEK293 tox: 44.7µM*; SNCA expr inh: 0.1%; NIH3T3 tox: inconclusive; HEK293 viab: inconclusive

Results for O=C1NC[C@H]2CN(Cc3ccccc3)CCN12 ?
Luciferase inh: inactive; hNpr1 antagonist: 0.3%[70.6 µM]; HEK293 tox: -17.8%[230 µM]; SNCA expr inh: -20.6%[87.6 µM]; NIH3T3 tox: -13.1%[174 µM]; HEK293 viab: 13.8%[87.6 µM]

How did Cc1ccccc1-c1ccc2n(c1=O)C[C@H]1C[C@@H]2CN(C(=O)c2cccs2)C1 do in these assays?
Luciferase inh: inactive; hNpr1 antagonist: 4.8%[70.6 µM]; HEK293 tox: inactive; SNCA expr inh: 32.3%[87.6 µM]; NIH3T3 tox: inconclusive; HEK293 viab: -1.4%[87.6 µM]

How did COCCOCC(=O)N1CCC2(CC1)c1nccn1-c1ccccc1CN2CC(C)C do in these assays?
Luciferase inh: inactive; hNpr1 antagonist: -14.2%; HEK293 tox: -15.1%; SNCA expr inh: -10.1%; NIH3T3 tox: inactive; HEK293 viab: -16.7%

How did Cc1ncc2c(n1)C[C@@H]1CC[C@H]2N1C(=O)c1ccoc1 do in these assays?
Luciferase inh: inactive; hNpr1 antagonist: 9.2%; HEK293 tox: 4.2%; SNCA expr inh: 6.3%; NIH3T3 tox: inactive; HEK293 viab: 9.3%

Results for CO[C@@H]1CNC2Cc3c(oc4ccccc34)C1C2 (some centres undefined) ?
HEK293 tox: inconclusive; NIH3T3 tox: -19.6%

Results for CCn1ccc(C(=O)N2CCC3(CC2)c2nccn2-c2ccccc2CN3CC(C)C)n1 ?
Luciferase inh: inactive; hNpr1 antagonist: 3.8%; HEK293 tox: 44.7µM*; SNCA expr inh: 8.1%; NIH3T3 tox: inconclusive; HEK293 viab: -2.1%

How did COc1cc2c(cc1OCc1ccccc1)N(C(=O)c1cnn(C)c1)CC21CCN(C)CC1 do in these assays?
Luciferase inh: inactive; hNpr1 antagonist: -0.6%; HEK293 tox: inconclusive; SNCA expr inh: 38.8%; NIH3T3 tox: inconclusive; HEK293 viab: 4.2%

What do the screens show for `CCOCC(=O)N1CCC2(CC1)c1nccn1-c1ccccc1CN2CC(C)C`?
Luciferase inh: inactive; hNpr1 antagonist: -4.0%; HEK293 tox: inconclusive; SNCA expr inh: 22.6%; NIH3T3 tox: inactive; HEK293 viab: 7.9%

What do the screens show for `CC(C)CN1Cc2ccccc2-n2ccnc2C12CCN(C(=O)c1ccn[nH]1)CC2`?
Luciferase inh: inactive; hNpr1 antagonist: -15.1%; HEK293 tox: 39.8µM*; SNCA expr inh: -12.9%; NIH3T3 tox: -26.5%; HEK293 viab: -18.5%

Results for COc1cc2c(cc1OCc1ccccc1)N(C(=O)C1CCC(C)CC1)CC21CCN(C)CC1 (centres undefined) ?
Luciferase inh: inactive; hNpr1 antagonist: -3.4%; HEK293 tox: 28.2µM*; SNCA expr inh: inconclusive; NIH3T3 tox: 20µM*; HEK293 viab: inconclusive

What do the screens show for `CC(C)CN1Cc2ccccc2-n2ccnc2C12CCN(C(=O)c1cccs1)CC2`?
Luciferase inh: inactive; hNpr1 antagonist: -18.6%; HEK293 tox: 44.7µM*; SNCA expr inh: 3.8%; NIH3T3 tox: inconclusive; HEK293 viab: -14.6%

What do the screens show for `CC(C)CN1Cc2ccccc2-n2ccnc2C12CCN(C(=O)c1cccc(F)c1)CC2`?
Luciferase inh: inactive; hNpr1 antagonist: -18.1%; HEK293 tox: 35.5µM*; SNCA expr inh: -18.9%; NIH3T3 tox: inconclusive; HEK293 viab: -19.1%

How did CC(C)CN1Cc2ccccc2-n2ccnc2C12CCN(C(=O)c1ccoc1)CC2 do in these assays?
Luciferase inh: inactive; hNpr1 antagonist: -21.1%; HEK293 tox: inconclusive; SNCA expr inh: -18.0%; NIH3T3 tox: inconclusive; HEK293 viab: -7.6%

Results for COc1cc2c(cc1Oc1cccc(N(C)C)c1)NC(=O)C21CCN(C(=O)CN2CCOCC2)CC1 ?
Luciferase inh: inactive; hNpr1 antagonist: -17.5%; HEK293 tox: inconclusive; SNCA expr inh: -2.8%; NIH3T3 tox: -19.6%; HEK293 viab: -3.8%

Results for CCOC(=O)[C@H]1CN(C(=O)Nc2ccccc2)[C@]2(C)C(=O)N(CC3CC3)c3ccccc3[C@H]12 ?
HEK293 tox: inconclusive; SNCA expr inh: 17.3%[25.6 µM]; NIH3T3 tox: inconclusive; HEK293 viab: -3.7%[23.9 µM]

What do the screens show for `O=C(Cc1cccc(Cl)c1)N1CCCN(CCn2nc3n(c2=O)CCCC3)CC1`?
HEK293 tox: 4.3%; NIH3T3 tox: inactive

Results for COc1ccc(NC(=O)N2[C@H]3CC[C@@H]2c2cnc(-c4ccc(F)cc4)nc2C3)c(OC)c1 ?
Luciferase inh: inactive; hNpr1 antagonist: -2.0%; HEK293 tox: -5.7%; SNCA expr inh: 18.4%; NIH3T3 tox: -27.8%; HEK293 viab: -1.3%
